{
  "source": "PubChem BioAssay (NCI)",
  "note": "About 83,000 compounds went through this panel and 20% of them were active in at least one assay; those are over-represented in the sample as a whole.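 Note: values are percent growth. 100 is the growth of untreated cells, values between 100 and 0 indicate rising inhibition; between -100 and 0 indicates cell death.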 Values without a mark were called inactive. Active and inactive are the calls of the source. Rule for the calls: active = growth percent below 10; inactive = the rest.",
  "data": [
    {"system": "HL-60(TB) leukemia", "experiment": "NCI-60 one-dose screen, 48 h (100 = growth as untreated, 0 = no growth, -100 = all killed)", "settings": "10 µM unless noted", "values": [
      {"molecule": "CCCCCCCCCCCCCCCCOC(=O)c1c(C)[nH]c(/C=C2\\N=C(c3ccc[nH]3)C=C2OC)c1C", "growth": "62.2%"},
      {"molecule": "Nc1ccc(C2=NN(C(=O)c3cc(-c4ccc(Cl)cc4)nc4ccccc34)C(c3ccc(Cl)cc3)C2)cc1", "note": "(stereo unspecified)", "growth": "-4.63% (active)"},
      {"molecule": "C#CCO[C@H]1CC(CC#C)(CC#C)C(=O)[C@@H]2[C@H]1[C@H]1C[C@@H]3[C@@]4(C)CCC[C@@](C)(C(=O)OC)[C@@H]4CC[C@@]23C=C1C(C)C", "growth": "54.8%"},
      {"molecule": "CN(C)CC(O)c1ccc(/C=C/c2ccc(Cl)cc2)cc1", "note": "(stereo unspecified)", "growth": "-43.6% (active)"},
      {"molecule": "O=C(CCCC(=O)Nc1ccc(-n2nnc3cc(Cl)c(Cl)cc32)cc1)Nc1ccc(-n2nnc3cc(Cl)c(Cl)cc32)cc1", "growth": "75.9%"},
      {"molecule": "Brc1ccc(C2CC(c3cccc(Nc4ccncc4)c3)=NN2c2ccccc2)cc1", "note": "(stereo unspecified)", "growth": "56.9%"},
      {"molecule": "O=C(O)c1c[nH]c2ccccc2c1=O", "growth": "91.2%"},
      {"molecule": "Oc1ccccc1/C=N/c1ccccn1", "growth": "102%"},
      {"molecule": "O=[N+]([O-])CC(c1ccccc1)c1c[nH]c2ccccc12", "note": "(stereo unspecified)", "growth": "7.86% (active)"},
      {"molecule": "C[C@H]1[C@H](C)CC[C@]2(COC(=O)CCC(=O)O)CC[C@]3(C)C(=CC[C@@H]4[C@@]5(C)CCCNC(C)(C)[C@@H]5CC[C@]43C)[C@H]12", "growth": "49.3% [100 µM]"},
      {"molecule": "COc1ccc(C2CC(c3ccc(OC)c(OC)c3)=NN2C(=O)c2cc(OC)c(OC)c(OC)c2)cc1", "note": "(stereo unspecified)", "growth": "5.49% (active)"},
      {"molecule": "CCCCCCCCCCCCNC(=O)N[C@H](C(=O)N[C@H]1/C=C/CCNC(=O)/C=C/[C@H](C)NC1=O)C(C)C", "growth": "-25.2% (active)"},
      {"molecule": "Clc1ccc(/C=C/c2ccccn2)cc1", "growth": "99.4%"},
      {"molecule": "O=C1CCCCN1CCCCC#Cc1cccc(C#Cc2cccnc2)c1", "growth": "-23.2% (active)"},
      {"molecule": "Cc1nc([P+](c2ccccc2)(c2ccccc2)c2ccccc2)c(Sc2sc(-c3ccccc3)nc2[P+](c2ccccc2)(c2ccccc2)c2ccccc2)o1", "growth": "-17.9% (active)"},
      {"molecule": "CCc1ccccc1NC(=O)c1sc2nc3c(cc2c1N)CCCC3", "growth": "2.66% (active)"},
      {"molecule": "CCOc1cc2ncc(C#N)c(Nc3ccc(F)c(Cl)c3)c2cc1NC(=O)/C=C/CN(C)C", "growth": "-52.6% (active)"},
      {"molecule": "COc1ccc(Nc2ccnc(NCCNc3ccnc4cc(Cl)ccc34)n2)cc1", "growth": "39%"},
      {"molecule": "CCOC(=O)Nc1ccc2c3c(cccc13)-c1ccccc1-2", "growth": "6.94% (active)"},
      {"molecule": "CCN(CC)Cc1cc(C=C2C(=O)NC(=S)NC2=O)cc(OC)c1O", "growth": "106%"},
      {"molecule": "CN(C)Cc1ccc(C(=O)Nc2ccc3ncnc(Nc4ccc(Oc5cccc(F)c5)c(Cl)c4)c3c2)cc1", "growth": "-41.7% (active)"},
      {"molecule": "CC(C)CSc1nc(-c2ccc(F)cc2)c(C#N)c(N2CCCCC2)n1", "growth": "101%"},
      {"molecule": "O=C(Nc1ccc(F)cc1F)c1cc(I)ccc1O", "growth": "-34.5% (active)"},
      {"molecule": "O=C(Nc1ccc(-n2cc(-c3ccncc3)c(-c3ccc(O)c(Cl)c3)n2)cc1)c1ccc(Cl)c(C(F)(F)F)c1", "growth": "10.9%"},
      {"molecule": "COc1ccc(/C=C(\\c2cc(OC)c(OC)c(OC)c2)c2nnc(-c3cccs3)o2)cc1", "growth": "92%"},
      {"molecule": "CC1Cc2ccc(OCCN(C)C)cc2C1=O", "note": "(stereo unspecified)", "growth": "111%"},
      {"molecule": "COc1ccc(-c2nc3ccccn3c2-c2nnc(-c3cc(OC)c(OC)c(OC)c3)o2)cc1", "growth": "85.6%"},
      {"molecule": "C/C=C/C1=CN2C(=O)c3cc(OC4OC(C)C(NC)C(C)(O)C4O)c(C)cc3N=C[C@@H]2C1", "note": "(stereo partly specified)", "growth": "-4.41% (active)"},
      {"molecule": "C#C[C@]1(O)CC[C@H]2[C@@H]3CC=C4c5sc(Nc6cc(F)ccc6F)nc5CC[C@]4(C)[C@H]3CC[C@@]21C", "growth": "-1.19% (active)"},
      {"molecule": "C[C@H](Oc1cc(-c2cnn(C3CCNCC3)c2)cnc1N)c1c(Cl)ccc(F)c1Cl", "growth": "58.3%"},
      {"molecule": "O=C(Nc1ccc(Oc2cccc(Cl)c2)c(Cl)c1)c1cccnn1", "growth": "89.5%"},
      {"molecule": "Oc1ccc(/C=C/c2ccc(O)cc2)cc1", "growth": "43.6%"},
      {"molecule": "CC1(C)N=c2cc3c(cc2N1c1ccc(Cl)cc1)=Nc1ccccc1N3c1ccc(Cl)cc1", "growth": "-40.4% (active)"},
      {"molecule": "CC/C=C\\C[C@H](O)C/C=C1/C(=O)C=C[C@@H]1C/C=C\\CCCC(=O)NC(C)C", "growth": "-28.2% (active)"},
      {"molecule": "CC(C)c1ncc(CO)n1Cc1c(Cl)cccc1Cl", "growth": "98.7%"},
      {"molecule": "CC1=C2[C@@H](CC1)[C@]1(C)O[C@@](C(C)C)(C[C@H]1OC(=O)CO)[C@H]2OC(=O)CCCc1ccccc1", "growth": "1.28% (active)"}
    ]}
  ]
}
